# High-throughput results as filed in PubChem BioAssay.
# PP1 counter – blocks human PP1-alpha phosphatase, a PP5 counter-screen. P62136. purified PP1alpha, OMFP fluorescence. inhibition, % at 6.7 µM. hit rate 0.9% among 320,000;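 active = inhibition above the mean inhibition of all tested compounds plus 3 SD, computed separately for each screening campaign, cut at about 15% in these data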
# GRK2 inh – inhibitors of human GRK2 displacing RNA aptamer. bead flow cytometry, FAM-aptamer displacement from GRK2. inhibition of aptamer binding, % at 10 µM. hit rate 0.59% among 330,000;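 active = inhibition of aptamer binding above 40%, roughly 3 SD of noise, on plates passing a quality check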;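 also: median bead fluorescence of bound FAM aptamer so fluorescent compounds give negative values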
# Target sequence (P25098 whole entry, looked up): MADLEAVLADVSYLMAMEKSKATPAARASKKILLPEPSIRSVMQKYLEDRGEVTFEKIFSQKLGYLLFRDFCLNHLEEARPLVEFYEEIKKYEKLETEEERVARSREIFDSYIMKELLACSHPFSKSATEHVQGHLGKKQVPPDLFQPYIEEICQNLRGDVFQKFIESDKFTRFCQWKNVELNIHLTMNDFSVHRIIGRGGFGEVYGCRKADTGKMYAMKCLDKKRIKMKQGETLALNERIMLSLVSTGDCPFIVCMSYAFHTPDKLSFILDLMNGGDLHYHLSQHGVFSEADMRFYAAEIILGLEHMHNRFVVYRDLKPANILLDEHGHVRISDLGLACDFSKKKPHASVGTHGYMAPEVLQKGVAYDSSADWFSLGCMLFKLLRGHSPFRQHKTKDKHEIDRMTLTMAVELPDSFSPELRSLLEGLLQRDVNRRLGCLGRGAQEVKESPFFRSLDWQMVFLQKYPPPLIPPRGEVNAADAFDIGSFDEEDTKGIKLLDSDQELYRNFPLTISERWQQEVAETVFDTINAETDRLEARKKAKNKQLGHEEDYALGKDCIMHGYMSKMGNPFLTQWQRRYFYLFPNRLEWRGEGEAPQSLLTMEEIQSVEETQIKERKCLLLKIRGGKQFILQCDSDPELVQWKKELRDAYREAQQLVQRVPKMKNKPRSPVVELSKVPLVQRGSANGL
# Exocytosis inh – blocks lytic granule exocytosis | TALL-104 LAMP-1 surface exposure, flow cytometry; cells stimulated with thapsigargin and PMA | AID 651702 | hit rate 0.66% among 360,000 | inhibition, % at 10 µM;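 active = inhibition above about 55%, limit read from the data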
# Beta2AR agonist – human beta-2 adrenergic receptor agonism by FAP; P07550; Am2.2-beta2AR cells, FAP receptor internalization, flow cytometry; response, % (no concentration beside the values); hit rate 0.43% among 340,000;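 active = response above a set limit, near 3 SD of response in nonfluorescent compounds, cut at about 42% in these data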
# NadD inh – NadD (S. aureus) enzyme inhibition; purified NadD enzyme, colorimetric absorbance read-out; inhibition, % at 20 µM; hit rate 0.78% among 360,000; AID 602399; in the data active = inhibition above about 26%
# GRK2 CP1 – human GRK2 inhibition confirmation, cherry pick 1; shares compounds with GRK2 inh; bead-bound GRK2, FAM-aptamer displacement, flow cytometry; aptamer displacement, % at 10 µM; hit rate 4% among 2,000;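 active = aptamer displacement above 40%, near three times the noise of non-fluorescent compounds, on plates passing quality checks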;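 also: negative values mostly reflect intrinsic compound fluorescence rather than true enhancement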
# Aptamer quench – quenches fluorescent RNA aptamer, GRK2 hit artifact. fluorescence change (kMESF span), kMESF (concentration not given with the values). shares compounds with GRK2 inh. AID 504521. Fluorescent RNA aptamer beads, quenching, flow cytometry; active compounds read high. 110 tested, under 10 active;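 active = compounds whose bead fluorescence drops by more than 37 kMESF across the dose range, marking them as dye quenchers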
# Aptamer quench SP – counter-screen for GRK2 aptamer inhibitors: fluorescent aptamer quenchers; shares compounds with GRK2 inh; Carboxyfluorescein RNA aptamer on beads, flow cytometry quenching; active compounds read low; fluorescence response (% of DMSO), % at 10 µM; 2,000 tested, under 10 active; AID 504580;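 active = compounds that quench the bead-bound fluorescent RNA probe, cutting fluorescence to under half of the solvent control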;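 also: counterscreen run without GRK2 so only probe quenching by compound is measured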
# GRK2 confirm 2 – confirmation of human GRK2 inhibitors binding RNA aptamer site; shares compounds with GRK2 inh; bead-bound GRK2, FAM-aptamer displacement, flow cytometry; inhibition of aptamer binding, % at 10 µM; 360 tested, under 10 active;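 active = inhibition of aptamer binding above 40%, about triple the noise seen with nonglowing compounds, on plates passing quality control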;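 also: negative values mostly come from compounds that fluoresce themselves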
# FAM quench CP2 – counter-screen for GRK2 binding hits: quenchers of fluorescent RNA aptamer; fluorescence response vs DMSO, % at 10 µM; shares compounds with GRK2 inh; carboxyfluorescein RNA aptamer beads, flow cytometry quenching; active compounds read low; AID 588494; 360 tested, under 10 active;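 active = response vs DMSO under 50%, meaning signal dropped by over half, treated as fluorescence quencher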;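 also: labelled aptamer on streptavidin beads without GRK2 as a quench counter-screen; 100% = bead fluorescence of DMSO wells and lower means quenching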
# The depositor's hits bear a star; / = no result given. An excerpt weighted towards active compounds, which were near 2.9% of everything screened.
SMILES,PP1 counter,GRK2 inh,Exocytosis inh,Beta2AR agonist,NadD inh,GRK2 CP1,Aptamer quench SP,others
COc1ccc(C)cc1S(=O)(=O)N1CCCC(C(=O)N2CCN(c3ccccc3F)CC2)C1 (centres undefined),-12,0,0,8,-2,/,/,
COc1ccccc1NC(=O)Cc1csc(NC(=S)Nc2ccccc2)n1,15,58*,-5,-6,9,2,99,
CCOC(=O)c1c2c3c(cccc3[nH]c1=O)C(=O)c1ccccc1-2,-1,5,-2,16,6,/,/,
N[C@@H](Cc1ccccc1)c1nnc2sc(SCc3ccccc3)nn12,3,55*,1,-8,5,-13,127,
COc1ccc(CCNC(=O)CS(=O)(=O)Cc2nc(-c3ccccc3Cl)oc2C)cc1OC,0,66*,-4,-2,-4,1,96,GRK2 confirm 2=-21;FAM quench CP2=103
O=C(CCS(=O)(=O)c1ccc2c(c1)NC(=O)CS2)NCCc1ccccc1,-2,0,-18,8,-2,/,/,GRK2 confirm 2=7;FAM quench CP2=99
OC(COc1ccc(C2C=CCC2)cc1)CN1CCCCC1 (centres undefined),-2,62*,-1,6,6,-75,105,
CSc1nc2ccccc2n1Cc1c(Cl)cccc1Cl,1,0,-1,7,0,/,/,
COc1cc(NC(=O)c2ccc3c(c2)OCO3)c2ncccc2c1,-8,0,1,5,1,/,/,
Cc1cccc(NC(=S)N=Nc2c(O)[nH]c3ccccc23)c1,3,0,-3,0,10,/,/,
Cc1cc(C(=O)N2CCc3ccccc32)c2cc(F)ccc2n1,-2,76*,-1,4,4,2,102,
COc1ccc(C2=NN(C(=O)CCC(=O)O)C(c3ccccc3F)C2)cc1 (centres undefined),-2,0,6,3,-3,/,/,
COCCCn1c(SCC(=O)NCc2ccco2)nc2sc3c(c2c1=O)CCC3,1,3,1,-18,4,/,/,GRK2 confirm 2=13;FAM quench CP2=100
COc1ccc2c(c1)CCc1c(C(=O)NCCCn3ccnc3)noc1-2,0,51*,0,-6,-6,-6,98,
COc1ccccc1CN(C)C(=O)C1COc2ccccc2O1 (centres undefined),-1,4,0,2,3,2,99,
O=C1O/C(=C/c2ccccc2)c2ccccc21,0,0,0,-6,-1,/,/,
Cc1ccc(/C=N/Nc2nncc(-c3ccccc3)n2)o1,-3,0,0,-13,-2,/,/,
Cc1ccnc(NS(=O)(=O)c2ccc(NC(=O)c3cc(-c4ccccc4)nc4ccccc34)cc2)n1,-3,0,0,2,14,/,/,
O=C(CSc1ccccc1[N+](=O)[O-])NC1CCS(=O)(=O)C1 (centres undefined),7,5,8,-5,-1,/,/,
CC(=O)Nc1cc(N=Cc2ccc(O)cc2O)c(Cl)cc1Cl,0,4,18,18,-2,/,/,
Cc1ccc(-c2onc3ccc(C=O)cc23)cc1,4,45*,-9,8,1,0,99,
CCC(C)(C)NC(=O)c1ccc2c(c1)S(=O)(=O)c1ccccc1C2=O,2,54*,-3,2,-6,-1,99,
Cc1cc(C)nc(NC(=O)c2ccc(COc3ccccc3Cl)cc2)c1,4,0,1,1,3,/,/,
CCC1CCCCN1CCCNC(=O)C1CCN(S(=O)(=O)N2CCCCC2)CC1 (centres undefined),-1,15,-2,-10,-8,-41,112,
CC(C)(C)CC(=O)NC(=S)NCCc1ccccc1,-1,80*,6,-4,-6,-1,96,
SMILES,PP1 counter,GRK2 inh,Exocytosis inh,Beta2AR agonist,NadD inh,GRK2 CP1,Aptamer quench SP,others
COc1ccc(C(=O)Nc2cccc(C(=O)NCc3ccccc3)c2)cc1,11,0,3,3,-5,2,100,
O=C1N/C(=N\N=C\c2cccnc2)SC1Cc1ccc(SC(F)F)cc1 (centres undefined),-1,7,-4,2,6,/,/,
C=CCn1c(N)cc(=O)nc1SCC(=O)N1CCN(c2ccc(F)cc2)CC1,-3,56*,-2,-14,-5,-5,104,
O=C(O)C1CCN(S(=O)(=O)c2ccc(N3CCC(O)CC3)c([N+](=O)[O-])c2)CC1,-2,0,-10,2,5,/,/,
CC(=O)c1ccc(NC(=O)Nc2ccc([N+](=O)[O-])cc2)cc1,2,6,2,5,-4,/,/,
CC1CCCC(NCC(O)COC(c2ccc(F)cc2)c2ccc(F)cc2)C1C (centres undefined),8,0,28,11,-5,-5,102,
Cc1cc(NC(=O)c2ccc(Cl)cc2)no1,-3,71*,0,-7,1,0,95,
O=C(OCCCN=C1NS(=O)(=O)c2ccccc21)c1ccc([N+](=O)[O-])cc1,-5,0,-1,-7,-4,/,/,
COc1ccccc1N1C(=O)CC(Sc2ccccc2N)C1=O (centres undefined),-1,0,-5,-2,-5,/,/,
COc1cc(CCC(=O)Nc2nccs2)cc(OC)c1OC,2,4,-4,-3,-6,-1,97,
CC1=C(C(=O)OCc2ccccc2)C(c2ccc([N+](=O)[O-])cc2)NC(=O)N1CCCCCC(=O)O (centres undefined),-1,0,4,1,3,/,/,
CCCCCc1cccnc1,-1,64*,-1,-6,-8,-1,96,
CCN(CC(=O)NCc1ccc(Cl)cc1)C(=O)c1cc2ccccc2o1,-4,4,19,-4,-13,/,/,
Cc1cccc(NCN2C(=O)c3ccccc3C2=O)c1,-2,0,0,-1,9,/,/,
COc1ccc(C(=O)Nc2ccc3oc(-c4cccc(F)c4)nc3c2)cc1OC,-1,2,-2,9,-8,/,/,
COC(=O)C1=CN(c2ccc(N3CCOCC3)cc2)C(N)=C(C#N)C1c1cccc(F)c1 (centres undefined),/,/,-2,/,/,/,/,
